# Experimental data: the supplement of paper PMC3484114
# ± gives the standard deviation.
# Tested on: OVCAR-3-derived ovarian cancer stem-like cells (spheroids)
# Experiment: cell growth relative to untreated control; higher = more growth (less inhibition)
# Conditions: 2.29 µM; 96 h
# Summary of the method: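 Viability of stem-like cells from OVCAR-3 spheroids was assessed with TOX8 resazurin fluorescence at ex 560/em 590 nm. The cells had been trypsin-dissociated, seeded at 50,000 cells/mL in stem cell medium in ultra-low attachment 96-well plates and preincubated 24 h, then treated with compounds at 2.29 uM for 96 h at 37°C, 5% CO2, in 4 replicate wells, with fluorescence read after 4 h. Results were converted to percent growth against untreated wells after blank subtraction and Grubbs outlier removal.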
row,SMILES,cell growth [%]
1,Cc1cc(O)c2c(c1)C(=O)c1cc(O)cc(O)c1C2=O,107 ± 17
2,COC(=O)c1ccc(NCc2cc(O)ccc2O)cc1,108 ± 12
3,CN(C)CCOc1ccc(I)cc1Cc1ccccc1,74.4 ± 31
4,CN(C)[C@@H]1C(=O)C(C(N)=O)=C(O)[C@@]2(O)C(=O)C3=C(O)c4c(O)cccc4C[C@H]3C[C@@H]12,57.8 ± 20
5,BrC(/C=N/Nc1nnc(-c2ccccc2)c(-c2ccccc2)n1)C(Br)c1ccccc1 (centres undefined),93.9 ± 17
6,BrCCC[P+](c1ccccc1)(c1ccccc1)c1ccccc1,42.9 ± 7.3
7,[N-]=[N+]=Nc1ccc2c(c1)Sc1ccccc1N2CCCCN1CCN(Cc2ccc(C(=O)c3ccccc3)cc2)CC1,95.1 ± 13
8,CC(C)CCCC(=O)CCCCCCC(=O)CCN(O)C(=O)C(N)CO (centres undefined),136 ± 15
9,CC(C)=CCC1=C(O)c2ccccc2C(=O)C1=O,109 ± 28
10,CC[C@@]1(O)C[C@H](O[C@H]2C[C@H](N(C)C)[C@H](O[C@H]3C[C@H](O)[C@H](O[C@H]4CCC(=O)[C@H](C)O4)[C@H](C)O3)[C@H](C)O2)c2c(cc3c(c2O)C(=O)c2c(O)cccc2C3=O)[C@@H]1C(=O)OC,48.2 ± 42
11,CC12CC(Br)(Br)C(=O)C3C1CCCC32,159 ± 19
12,CN(NC1=NCCO1)c1ccc2ccccc2c1,117 ± 18
13,COc1cc(/C=C2\S/C(=N/Nc3nc(-c4ccc(Br)cc4)cs3)NC2=O)cc(OC)c1OC,91.9 ± 19
14,O=C1Nc2c(Cl)cc(Cl)cc2C1=NN=Cc1ccco1,84.3 ± 20
15,O=c1cccccc1O,92.1 ± 38
16,O=C1C=C(Nc2ccccc2C(=O)CC(=O)C(=O)Nc2ccc(Cl)cc2)c2ccccc2C1=O,49.4 ± 15
17,O=C1c2ccccc2C(=O)c2c(O)c(NCCNCCO)cc(O)c21,82.8 ± 24
18,O=C(/C=C/c1c(O)ccc2ccccc12)c1cccc(O)c1,94.3 ± 20
19,NCCCNCCCCNCCCN,141 ± 34
20,CC(C)(C)CC(C)(C)NCC(O)COc1ccc(C(C)(C)c2ccc(OCC(O)CNC(C)(C)CC(C)(C)C)cc2)cc1 (centres undefined),7.1 ± 2.1

row,SMILES,cell growth [%]
1,CC(=O)C(N1CCCCC1)C(O)(C(F)(F)F)C(F)(F)F (centres undefined),107 ± 38
2,N[C@H](C(=O)O)[C@H]1ON=C(Cl)[C@H]1O,91.4 ± 16
3,CN(C)c1ccc(C=c2c3ccccc3n3c2cc(-c2ccc(Cl)cc2)[n+]3C)cc1,39.7 ± 12
4,CCN(CC)CCNC(=O)c1nn(-c2ccc(Cl)cc2)c2c1CCc1cc(OC)ccc1-2,79.1 ± 11
5,Nc1ccn([C@@H]2O[C@H](CO)[C@@H](O)[C@@H]2O)c(=O)n1,76.6 ± 11
6,CCOC(=O)Cc1c(C)c2cc(C(=O)c3ccccc3)c(O)cc2oc1=O,98 ± 18
7,CC(C)N.CC(C)N.[Cl-].[Cl-].[OH-].[OH-].[Pt],65.4 ± 57
8,O=C1C=Cc2ncccc2C1=O,97.9 ± 16
9,C[C@@H]1CC[C@H]2C(C)(C)[C@H]3C[C@@]12CC[C@@]3(C)O,48.3 ± 7
10,O=NN(CCCl)C(=O)NCc1ccc[n+]([O-])c1,76.9 ± 13
11,CCCCCC(/C=C/[C@@H]1CC(=O)C[C@H]1O[Si](C)(C)C(C)(C)C)OCOCCOC (some centres undefined),110 ± 24
12,Nc1ccc(S(=O)(=O)Nc2cnc3c(Cl)cccc3n2)cc1,100 ± 15
13,Cc1cc(NCCCCCCCNc2cc(C)nc3cc(N)ccc23)c2ccc(N)cc2n1,96.4 ± 25
14,Nc1ncnc2c(C3OC(CO)C(O)C3O)[nH]nc12 (centres undefined),23.9 ± 5.3
15,Nc1nncs1,98.4 ± 22
16,Cc1c2ccncc2c(C)c2c1sc1ccccc12,120 ± 13
17,COc1ccc(/C=C2\CCCc3ccccc3C2=O)cc1,54.4 ± 10
18,CC1=CC(C)(C)N=C2SC(c3ccc(N)cc3)=NN12,112 ± 28
19,CCOC(=O)/C=C/c1c(C)[nH]c(=O)[nH]c1=O,91.2 ± 25
